The nature of experiment [1]: Wnt pathway potentiators raising nuclear beta-catenin – imaging, WNT3A-conditioned medium, mouse C2C12, NPC library, primary screen (AID 1117326; in the data active = nuclear beta-catenin stimulation mostly above about 4.2%, no sharp cut-off; inactive = mostly below about 10%; note: reference of the scale not given here). As to conditions: stronger effect = higher value.
Experiment [2] in a line: stimulators of insulin release from INS-1E, primary screen, cell-based, 5 mM glucose, NPC library (AID 1117329;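 active = compound raises insulin release from rat beta cells at 5 mM glucose, no numeric limit stated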; note: reference of the scale not given here). The note with it: rat INS-1E insulin secretion, at 10 µM, stronger effect = higher value.
A short description of experiment [3]: growth inhibition of GSK3B-pretreated HCT116 cells – cell-based, CellTiter-Glo, 0.2 to 20 µM (AID 1117336;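 active = compounds lowering colon cancer cell viability after pretreatment blocking the GSK3B kinase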). As to conditions: HCT116 viability after GSK3B inhibitor, at 20 µM, stronger effect = higher value.
A short description of experiment [4]: inhibition of endothelial tube formation, primary screen, imaging, VEGF stimulated, CD31 staining, tube area, NPC library (AID 1117340;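 active = compound that reduces growth-factor-driven endothelial tube area in a mixed cell culture, no cutoff stated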). As to conditions: VEGF-stimulated ADSC/ECFC co-culture, at 10 µM, stronger effect = higher value.
Experiment [5] in a line: GLP1 release stimulators, primary, NCI-H716, NPC library (AID 1117341;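 active = compound raises GLP1 secretion from the human gut endocrine cells, with no numeric limit stated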; note: reference of the scale not given here). As to conditions: NCI-H716 cells, at 10 µM, stronger effect = higher value.
Experiment [6] in a line: HCT116 colon cancer cell growth inhibition, primary screen, CellTiter-Glo luminescence, NPC library (AID 1117342). The note with it: at 20 µM (top of the series).
Experiment [7] is described as follows: reduced SW480 viability measured with CellTiter-Glo, NPC library, primary (AID 1117343;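 active = compounds that lower viability of the colon cancer cells in the luminescence readout, with no numeric limit stated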). The note with it: CellTiter-Glo luminescence; at 20 µM (top of the series).
Experiment [8] can be described thus: NPC library primary testing for decreased DLD-1 cell viability via CellTiter-Glo (AID 1117346;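 active = compounds that lower survival of DLD-1 colon cancer cells in the luminescence readout, no cutoff given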). As to conditions: DLD-1 viability, CellTiter-Glo luminescence; at 20 µM (top of the series).

The source made the active and inactive calls.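 Rule for the calls, unless noted: active = compounds that lower survival of HCT116 colon cancer cells in the luminescence readout, no numeric limit stated; inactive = the rest.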

For the compound `CNc1c2c(nn1C)CCCC2`, the nuclear beta-catenin stimulation in experiment [1] (at 10 µM) is 0.2% (inactive); in experiment [1] (stimulation, at 2 µM) it was 0.4%. The insulin secretion stimulation in experiment [2] was 0% (inactive). The viability decrease in experiment [3] was -3.4% (inactive). Besides, the tube area decrease in experiment [4] was 16.1% (inactive). In addition, the GLP1 secretion stimulation in experiment [5] is 0% (inactive). For the same compound, the inhibition of viability in experiment [6] was -4.2% (inactive). Further, the viability decrease (inhibition) was -2.2% (inactive) in experiment [7] and 0.1% (inactive) in experiment [8].
As to `Oc1ccc(Cl)cc1Sc1cc(Cl)ccc1O`, the nuclear beta-catenin stimulation in experiment [1] (at 10 µM) was 4.4% (inactive); in experiment [1] (stimulation, at 2 µM), 0%. Also, the insulin secretion stimulation in experiment [2] is 4.5% (inactive). For the same compound, in experiment [3], the viability decrease is 100% (active). Further, in experiment [4], the tube area decrease is 101% (active). The GLP1 secretion stimulation in experiment [5] is 47.3% (active). Further, in experiment [6], the inhibition of viability was 102% (active). Further, the viability decrease (inhibition) in experiment [7] was 122% (active); in experiment [8] it was 103% (active).
As to `OC[C@H]1O[C@@H]2O[C@H]3[C@H](O)[C@@H](O)[C@@H](O[C@H]4[C@H](O)[C@@H](O)[C@@H](O[C@H]5[C@H](O)[C@@H](O)[C@@H](O[C@H]6[C@H](O)[C@@H](O)[C@@H](O[C@H]7[C@H](O)[C@@H](O)[C@@H](O[C@H]8[C@H](O)[C@@H](O)[C@@H](O[C@H]1[C@H](O)[C@H]2O)O[C@@H]8CO)O[C@@H]7CO)O[C@@H]6CO)O[C@@H]5CO)O[C@@H]4CO)O[C@@H]3CO`, the nuclear beta-catenin stimulation in experiment [1] (at 10 µM) is 0.1% (inactive); in experiment [1] (stimulation, at 2 µM) it was 0.5%. Further, in experiment [2], the insulin secretion stimulation is 1.1% (inactive). The viability decrease in experiment [3] is -5.9% (inactive). Also, the tube area decrease in experiment [4] is 2.3% (inactive). Besides, the GLP1 secretion stimulation in experiment [5] is -1.9% (inactive). Further, the inhibition of viability in experiment [6] was 1.17% (inactive). Also, the viability decrease (inhibition) is 21% (inactive) in experiment [7] and -3.7% (inactive) in experiment [8].
For the compound `CC1(C)OC[C@@H](COC(=O)CCc2ccc(OC[C@@H](O)CNCCNC(=O)N3CCOCC3)cc2)O1`, the nuclear beta-catenin stimulation in experiment [1] (at 10 µM) is 0.8% (inactive); in experiment [1] (stimulation, at 2 µM), 1.1%. The insulin secretion stimulation in experiment [2] was 4% (inactive). Also, in experiment [3], the viability decrease is -3.9% (inactive). Further, the tube area decrease in experiment [4] is -22.2% (inactive). The GLP1 secretion stimulation in experiment [5] is 0.6% (inactive). For the same compound, in experiment [6], the inhibition of viability was 8% (inactive). The viability decrease (inhibition) in experiment [7] is 33.8% (inactive); in experiment [8], 44% (inactive).
On to `O=C(O)[C@@H]1CCCN1`, for which the nuclear beta-catenin stimulation in experiment [1] (at 10 µM) was 0.9% (inactive); in experiment [1] (stimulation, at 2 µM), 1.2%. In experiment [2], the insulin secretion stimulation is 1.6% (inactive). Further, in experiment [3], the viability decrease was 2.9% (inactive). For the same compound, in experiment [4], the tube area decrease was -4% (inactive). Moreover, the GLP1 secretion stimulation in experiment [5] is -1.7% (inactive). Besides, the inhibition of viability in experiment [6] is 36.6% (inactive). Also, the viability decrease (inhibition) is 42.8% (inactive) in experiment [7] and 57.9% (active) in experiment [8].
On to `CCCCCCCCCCCCCCCC(=O)OC(C)C`, for which the nuclear beta-catenin stimulation in experiment [1] (at 10 µM) is 0.6% (inactive); in experiment [1] (stimulation, at 2 µM), 1.3%. In experiment [2], the insulin secretion stimulation is 2.3% (inactive). The viability decrease in experiment [3] was -9.5% (inactive). In experiment [4], the tube area decrease was -17.7% (inactive). Moreover, the GLP1 secretion stimulation in experiment [5] was -1.2% (inactive). The inhibition of viability in experiment [6] was 3.07% (inactive). Further, the viability decrease (inhibition) in experiment [7] was -0.2% (inactive); in experiment [8] it was -1.5% (inactive).
Take `CCC(C(=O)NC(=O)NC(C)=O)c1ccccc1` (stereo unspecified): the nuclear beta-catenin stimulation was 0.9% (inactive) in experiment [1] (at 10 µM) and 0.2% in experiment [1] (stimulation, at 2 µM). Further, the insulin secretion stimulation in experiment [2] was 0.6% (inactive). Further, the viability decrease in experiment [3] was 78.3% (active). In experiment [4], the tube area decrease was 7.5% (inactive). For the same compound, the GLP1 secretion stimulation in experiment [5] is -4.7% (inactive). In addition, the inhibition of viability in experiment [6] was 46.2% (inactive). Moreover, the figures for the viability decrease (inhibition) in experiment [7] and in experiment [8] were 70.3% (active) and 6.1% (inactive), respectively.
As to `Cc1cc(C)c(NC(=O)CN(CC(=O)O)CC(=O)O)c(C)c1Br`, the nuclear beta-catenin stimulation was 1.9% (inactive) in experiment [1] (at 10 µM) and 0.6% in experiment [1] (stimulation, at 2 µM). In addition, in experiment [2], the insulin secretion stimulation was 0.25% (inactive). Besides, the viability decrease in experiment [3] is 29.2% (inactive). Further, the tube area decrease in experiment [4] is -4.1% (inactive). Moreover, the GLP1 secretion stimulation in experiment [5] is -3.7% (inactive). Also, the inhibition of viability in experiment [6] was 13.3% (inactive). For the same compound, the viability decrease (inhibition) in experiment [7] is 4.7% (inactive); in experiment [8] it was -14.9% (inactive).
For the compound `Cc1cc(CCCOc2c(C)cc(-c3noc(C(F)(F)F)n3)cc2C)on1`, the nuclear beta-catenin stimulation in experiment [1] (at 10 µM) was 9.7% (inactive); in experiment [1] (stimulation, at 2 µM) it was -3.5%. For the same compound, the insulin secretion stimulation in experiment [2] was -0.2% (inactive). Moreover, the viability decrease in experiment [3] is 46.3% (inactive). Moreover, the tube area decrease in experiment [4] is -0.1% (inactive). For the same compound, the GLP1 secretion stimulation in experiment [5] is -4.1% (inactive). Besides, the inhibition of viability in experiment [6] is 68.5% (active). The viability decrease (inhibition) in experiment [7] was 45.6% (inactive); in experiment [8], 71.8% (active).
On to `O=C(O)Cc1cccc(-c2cc(CCCCCCc3ccc(O[C@H]4O[C@H](CO)[C@@H](O)[C@H](O)[C@@H]4O)c(-c4cccc(CC(=O)O)c4)c3)ccc2O[C@H]2O[C@H](CO)[C@@H](O)[C@H](O)[C@@H]2O)c1`, for which the nuclear beta-catenin stimulation in experiment [1] (at 10 µM) is 0.7% (inactive); in experiment [1] (stimulation, at 2 µM), 1.4%. The insulin secretion stimulation in experiment [2] is 2.3% (inactive). The viability decrease in experiment [3] was -12.7% (inactive). For the same compound, the tube area decrease in experiment [4] is -29% (inactive). In addition, the GLP1 secretion stimulation in experiment [5] is 9.5% (inactive). Further, the inhibition of viability in experiment [6] was -26.6% (inactive). The figures for the viability decrease (inhibition) in experiment [7] and in experiment [8] were -24.6% (inactive) and -14.9% (inactive), respectively.
On to `C/C=C(/C(=C/C)c1ccc(OC(C)=O)cc1)c1ccc(OC(C)=O)cc1`, for which the nuclear beta-catenin stimulation in experiment [1] (at 10 µM) was 18.1% (inactive); in experiment [1] (stimulation, at 2 µM) it was 2.9%. For the same compound, in experiment [2], the insulin secretion stimulation was 1.65% (inactive). Moreover, the viability decrease in experiment [3] was 108% (active). The tube area decrease in experiment [4] is 65.4% (active). The GLP1 secretion stimulation in experiment [5] was 11.9% (inactive). Also, the inhibition of viability in experiment [6] was 108% (active). In addition, the viability decrease (inhibition) in experiment [7] was 129% (active); in experiment [8], 97.2% (active).
For the compound `COC(=O)c1cc(Cl)ccc1NS(=O)(=O)C(F)(F)F`, the nuclear beta-catenin stimulation in experiment [1] (at 10 µM) was -1.2% (inactive); in experiment [1] (stimulation, at 2 µM), -1.2%. The insulin secretion stimulation in experiment [2] is 1.8% (inactive). Besides, the viability decrease in experiment [3] was 17.5% (inactive). Besides, the tube area decrease in experiment [4] is -6.9% (inactive). In experiment [5], the GLP1 secretion stimulation was -0.4% (inactive). Further, in experiment [6], the inhibition of viability is 8.93% (inactive). The values for the viability decrease (inhibition) in experiment [7] and in experiment [8] were 30.2% (inactive) and -4.9% (inactive), respectively.
Consider `Cc1ccc2ccc(Cl)cc2n1`, for which the nuclear beta-catenin stimulation in experiment [1] (at 10 µM) was -0.9% (inactive); in experiment [1] (stimulation, at 2 µM), -2.1%. Moreover, the insulin secretion stimulation in experiment [2] is 1.25% (inactive). In addition, the viability decrease in experiment [3] was -1.7% (inactive). The tube area decrease in experiment [4] is -2.2% (inactive). The GLP1 secretion stimulation in experiment [5] is -2.9% (inactive). Moreover, the inhibition of viability in experiment [6] was 2.4% (inactive). The values for the viability decrease (inhibition) in experiment [7] and in experiment [8] were 1.2% (inactive) and -3.7% (inactive), respectively.
For the compound `COc1cc2c(cc1OC)C(=O)CC2`, the nuclear beta-catenin stimulation in experiment [1] (at 10 µM) is 0.3% (inactive); in experiment [1] (stimulation, at 2 µM) it was 2%. Moreover, the insulin secretion stimulation in experiment [2] was 0.2% (inactive). In addition, the viability decrease in experiment [3] was -1.6% (inactive). Also, in experiment [4], the tube area decrease was 3.8% (inactive). The GLP1 secretion stimulation in experiment [5] is 3.1% (inactive). For the same compound, in experiment [6], the inhibition of viability is -8.1% (inactive). Further, the viability decrease (inhibition) in experiment [7] is 4.2% (inactive); in experiment [8], 14.9% (inactive).

The values above are taken from PubChem BioAssay.
